# The campaign covered roughly 5,500 compounds. About 2,000 (36%) were called active. Another 18% or so got no clear call; they are omitted. Some of the results follow. Values without a mark were called inactive. No stated cut-off is given here; in the data, active means normalized growth mostly below about 0.91 (no sharp cut-off); inconclusive means no clear call, values can overlap the other calls; inactive means mostly above about 0.92.
# Assay: chemical genetic growth profiling, strain panel (AID 1159580);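 further: tested at 20 µM; growth read once vehicle control cultures reached saturation at 30 °C; 1 = growth at the plate median or of vehicle wells; lower values mean less growth of the strain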
# Conditions: S. cerevisiae deletion strains, growth OD
# [1] = locus YAR019C, strain CDC15, hits give low values
# [2] = locus YBL105C, strain PKC1, hits give low values
# [3] = locus YBR135W, strain CKS1, hits give low values
# [4] = locus YBR136W, strain MEC1, hits give low values
# [5] = locus YBR160W, strain CDC28, hits give low values
# [6] = locus YDL017W, strain CDC7, hits give low values
# [7] = locus YDL028C, strain MPS1, hits give low values
# [8] = locus YDL101C, strain DUN1, hits give low values
# [9] = locus YDL108W, strain KIN28, hits give low values
# [10] = locus YDL132W, strain cdc53, hits give low values
# [11] = locus YDL214C, strain PRR2, hits give low values
# [12] = locus YDR052C, strain DBF4, hits give low values
# [13] = locus YDR054C, strain cdc34, hits give low values
# [14] = locus YDR226W, strain ADK1, hits give low values
# [15] = locus YDR477W, strain SNF1, hits give low values
# [16] = locus YER123W, strain YCK3, hits give low values
# [17] = locus YER133W, strain GLC7, hits give low values
# [18] = locus YFL009W, strain cdc4, hits give low values
# [19] = locus YFL029C, strain CAK1, hits give low values
# [20] = locus YFR003C, strain YPI1, hits give low values
# [21] = locus YFR019W, strain FAB1, hits give low values
# [22] = locus YFR028C, strain CDC14, hits give low values
# [23] = locus YGR040W, strain KSS1, hits give low values
# [24] = locus YGR052W, strain FMP48, hits give low values
# [25] = locus YGR092W, strain DBF2, hits give low values
# [26] = locus YHR030C, strain SLT2, hits give low values
# [27] = locus YHR079C, strain IRE1, hits give low values
# [28] = locus YHR082C, strain KSP1, hits give low values
# [29] = locus YHR205W, strain SCH9, hits give low values
# [30] = locus YIL147C, strain SLN1, hits give low values
# [31] = locus YJL095W, strain BCK1, hits give low values
# [32] = locus YJL128C, strain PBS2, hits give low values
# [33] = locus YJL157C, strain FAR1, hits give low values
# [34] = locus YJR016C, strain ILV3, hits give low values
# [35] = locus YJR066W, strain TOR1 (second series), hits give low values
# [36] = locus YJR066W, strain TOR1, hits give low values
# [37] = locus YKL048C, strain ELM1, hits give low values
# [38] = locus YKL067W, strain YNK1, hits give low values
# [39] = locus YKL101W, strain HSL1, hits give low values
# [40] = locus YKL193C, strain SDS22, hits give low values
# [41] = locus YKL203C, strain TOR2, hits give low values
# [42] = locus YLR113W, strain HOG1, hits give low values
# [43] = locus YLR133W, strain CKI1, hits give low values
# [44] = locus YLR403W, strain SFP1, hits give low values
# [45] = locus YML070W, strain DAK1, hits give low values
# [46] = locus YMR001C, strain CDC5, hits give low values
# [47] = locus YMR205C, strain PFK2 (second series), hits give low values
# [48] = locus YMR277W, strain FCP1, hits give low values
# [49] = locus YNL006W, strain LST8, hits give low values
# [50] = locus YNL020C, strain ARK1, hits give low values
# [51] = locus YNL161W, strain CBK1, hits give low values
# [52] = locus YNL183C, strain NPR1, hits give low values
# [53] = locus YNL207W, strain RIO2, hits give low values
# [54] = locus YNL222W, strain SSU72, hits give low values
# [55] = locus YNL307C, strain MCK1 (second series), hits give low values
# [56] = locus YOL078W, strain AVO1, hits give low values
# [57] = locus YOL136C, strain PFK27, hits give low values
# [58] = locus YOR061W, strain CKA2, hits give low values
# [59] = locus YOR119C, strain RIO1, hits give low values
# [60] = locus YOR231W, strain MKK1, hits give low values
# [61] = locus YOR329C, strain SCD5, hits give low values
# [62] = locus YPL031C, strain PHO85, hits give low values
# [63] = locus YPL153C, strain RAD53, hits give low values
# [64] = locus YPL204W, strain HRR25, hits give low values
# [65] = locus YPL209C, strain IPL1, hits give low values
# [66] = locus YPL256C, strain CLN2, hits give low values
# [67] = locus YPR025C, strain CCL1, hits give low values
# [68] = locus YPR106W, strain ISR1, hits give low values
# [69] = locus YPR111W, strain DBF20, hits give low values
# [70] = strain NNK1, hits give low values
# [71] = strain TSCII, hits give low values
smiles,measurement,setting,value
CS/C(Nc1cccc(C(F)(F)F)c1)=C(/C#N)S(=O)(=O)c1ccc(Cl)cc1,normalized growth,[1],0.951
same,normalized growth,[2],0.945
same,normalized growth,[3],0.953
same,normalized growth,[4],0.941
same,normalized growth,[5],0.948
same,normalized growth,[6],0.948
same,normalized growth,[7],0.957
same,normalized growth,[8],0.953
same,normalized growth,[9],0.949
same,normalized growth,[10],0.953
same,normalized growth,[11],0.96
same,normalized growth,[12],0.932
same,normalized growth,[13],0.946
same,normalized growth,[14],0.931
same,normalized growth,[15],0.963
same,normalized growth,[16],0.941
same,normalized growth,[17],0.971
same,normalized growth,[18],0.942
same,normalized growth,[19],0.934
same,normalized growth,[20],0.944
same,normalized growth,[21],0.957
same,normalized growth,[22],0.948
same,normalized growth,[23],0.947
same,normalized growth,[24],0.943
same,normalized growth,[25],0.937
same,normalized growth,[26],0.996
same,normalized growth,[27],0.987
same,normalized growth,[28],1.01
same,normalized growth,[29],0.914
same,normalized growth,[30],0.953
same,normalized growth,[31],0.916
same,normalized growth,[32],0.935
same,normalized growth,[33],0.954
same,normalized growth,[34],0.944
same,normalized growth,[35],0.95
same,normalized growth,[36],0.988
same,normalized growth,[37],0.946
same,normalized growth,[38],0.972
same,normalized growth,[39],0.954
same,normalized growth,[40],0.951
same,normalized growth,[41],1
same,normalized growth,[42],0.882
same,normalized growth,[43],0.945
same,normalized growth,[44],0.925
same,normalized growth,[45],0.962
same,normalized growth,[46],0.948
same,normalized growth,[47],0.978
same,normalized growth,[48],0.956
same,normalized growth,[49],0.958
same,normalized growth,[50],0.943
same,normalized growth,[51],0.94
same,normalized growth,[52],0.992
same,normalized growth,[53],0.936
same,normalized growth,[54],0.957
same,normalized growth,[55],0.926
same,normalized growth,[56],0.951
same,normalized growth,[57],0.915
same,normalized growth,[58],0.985
same,normalized growth,[59],1.01
same,normalized growth,[60],0.94
same,normalized growth,[61],0.951
same,normalized growth,[62],0.956
same,normalized growth,[63],0.973
same,normalized growth,[64],0.911
same,normalized growth,[65],0.943
same,normalized growth,[66],0.981
same,normalized growth,[67],0.946
same,normalized growth,[68],0.954
same,normalized growth,[69],0.949
same,normalized growth,[70],0.947
same,normalized growth,[71],0.942
N#C/C(=N/Nc1cccc(C(F)(F)F)c1)C(=O)c1csc(-c2cccnc2)n1,normalized growth,[1],0.96
same,normalized growth,[2],0.958
same,normalized growth,[3],0.955
same,normalized growth,[4],0.962
same,normalized growth,[5],0.961
same,normalized growth,[6],0.96
same,normalized growth,[7],0.962
same,normalized growth,[8],0.964
same,normalized growth,[9],0.963
same,normalized growth,[10],0.964
same,normalized growth,[11],0.83
same,normalized growth,[12],0.945
same,normalized growth,[13],0.939
same,normalized growth,[14],0.963
same,normalized growth,[15],0.762
same,normalized growth,[16],0.56 (active)
same,normalized growth,[17],0.883
same,normalized growth,[18],0.96
same,normalized growth,[19],0.955
same,normalized growth,[20],0.961
same,normalized growth,[21],0.364 (active)
same,normalized growth,[22],0.967
same,normalized growth,[23],0.832
same,normalized growth,[24],0.566 (active)
same,normalized growth,[25],0.297 (active)
same,normalized growth,[26],0.115 (active)
same,normalized growth,[27],0.139 (active)
same,normalized growth,[28],0.292 (active)
same,normalized growth,[29],0.75
same,normalized growth,[30],0.96
same,normalized growth,[31],0.232 (active)
same,normalized growth,[32],0.923
same,normalized growth,[33],0.802
same,normalized growth,[34],0.954
same,normalized growth,[35],0.578 (active)
same,normalized growth,[36],0.343 (active)
same,normalized growth,[37],0.632 (active)
same,normalized growth,[38],0.854
same,normalized growth,[39],0.534 (active)
same,normalized growth,[40],0.959
same,normalized growth,[41],0.763
same,normalized growth,[42],0.34 (active)
same,normalized growth,[43],0.711 (active)
same,normalized growth,[44],0.776
same,normalized growth,[45],0.578 (active)
same,normalized growth,[46],0.964
same,normalized growth,[47],0.807
same,normalized growth,[48],0.955
same,normalized growth,[49],0.961
same,normalized growth,[50],0.626 (active)
same,normalized growth,[51],0.956
same,normalized growth,[52],0.46 (active)
same,normalized growth,[53],0.941
same,normalized growth,[54],0.96
same,normalized growth,[55],0.461 (active)
same,normalized growth,[56],0.955
same,normalized growth,[57],0.529 (active)
same,normalized growth,[58],0.85
same,normalized growth,[59],0.838
same,normalized growth,[60],0.198 (active)
same,normalized growth,[61],0.966
same,normalized growth,[62],0.484 (active)
same,normalized growth,[63],0.317 (active)
same,normalized growth,[64],0.464 (active)
same,normalized growth,[65],0.957
same,normalized growth,[66],0.236 (active)
same,normalized growth,[67],0.956
same,normalized growth,[68],0.971
same,normalized growth,[69],0.958
same,normalized growth,[70],0.95
same,normalized growth,[71],0.954
